Results on 19 compounds are retold here after PubChem BioAssay (NCATS).

The list shows a part of the results. A call without a number means that no potency is given here. Inconclusive results are not listed. Active and inactive are the calls of the source. The call rests on the fitted dose curve.
Potency means the concentration at half of the fitted maximal effect.

The target in this assay is Polyprotein P1234 (Chikungunya virus (strain S27-African prototype)) (UniProt Q8JUX6). The assay can be described thus: Secondary cell base assay for inhibitors of NSP2Pro Chikungunya virus (CHIKV) (AID 1964100). Further: nearly all actives have a fitted effect of over 70% in size. The note with it: cell-based CHIKV nsP2 protease reporter assay; series mostly up to 51.1 µM. The source says: PI: Natalia J. Martinez Ph.D.
National Center for Advancing Translational Sciences (NCATS),
National Institute of Health (NIH), Rockville, Maryland
Chikungunya virus (CHIKV) is a mosquito-borne RNA virus that has emerged as one of the most important global arboviral threats in the last decade. Although the first CHIKV vaccine has recently been FDA approved for use in healthy adults at increased risk, to date, there are no available antiviral drugs for CHIKV infection. CHIKV nsP2 protease plays a crucial role in the processing of the viral polypeptide precursor to release enzymes required for viral replication, thus making it a promising drug target for antiviral discovery. Here, we established a high-throughput pipeline to identify small molecule inhibitors of nsP2 proteolytic activity. The pipeline is composed of a suite of 1,536-well in vitro assays to support quantitative high-throughput (qHTS) screening campaigns. Specifically, we developed a fluorescence resonance energy transfer (FRET)-based assay using a fluorogenic peptide substrate encompassing an endogenous cleavage site and purified recombinant protease domain (nsP2pro). Using this assay, we interrogated ~37,000 small molecules, including those in drug repurposing libraries as well as chemically diverse and medicinal chemistry-friendly compounds. Hits were selected for follow-up validation against full-length nsP2 and an additional peptide. FRET-based 1,536-well assays for papain, hepatitis C virus NS3-4A, and human furin proteases were implemented to characterize compound selectivity. […] Novel compounds were identified to be potential nsP2 inhibitors and molecular docking analyses were performed to explain the binding mode of selected hits. In vitro antiviral activity was evaluated for a subset of compounds using a high-throughput CHIKV infection assay. To our knowledge, the pipeline presented here is unprecedented for CHIKV antiviral discovery research.
Described herein is the secondary cell-based assay using a reporter construct. Construct cloning was produced by gene synthesis (GeneScript). The Split Nluc reporter construct was cloned into the NheI/EcoRI sites of pcDNA3.1 (+). The Nterm HiBiT (86b) and Cterm LgBiT (11S) sequences of the Split Nluc reporter were separated by a flexible loop containing the nsp3/4 cleavage site ([…]) or a flexible loop without a cleavage site (12X GlySer). nsP2pro expression construct (amino acids 220-798, accession #MT933050) was cloned into the NheI/EcoRI sites of pcDNA3.1 (+) and contained a C-terminal Flag/6xHis tag. The gene synthesis of the Split Nluc reporter and West Nile Virus (WNV) NS2B/NS3 protease expression constructs was performed by Synbio Technologies. The Split Nluc reporter construct included the N-terminal HiBiT (86b) and C-terminal LgBiT (11S) sequences, separated by a loop containing the WNV NS2B/NS3 cleavage site ([…]). The WNV NS2B/NS3 protease expression construct (amino acids 1375-1693, accession #NC_009942) contained a C-terminal Flag/6xHis tag. Both constructs were cloned into the XbaI/AgeI sites of pcDNA3.4.
PROTOCOL TABLE (as described by Inglese J, Shamu CE and Guy RK. 2007)
SEQUENCE No. (e.g., 1, 2, 3, etc.); […] (e.g., Cells, Incubation, Reagent, etc.); VALUE; DESCRIPTION.
1a; Cell Transfection; Lipofectamine 2000.
1b; Cell; 4 uL; Aurora 1536-well, white, tissue culture plate.
2; Incubation; 4 hr; 37C, 5% CO2, 95% humidity.
3; Compound; 20 nL; Echo 650 Liquid Handler.
4; Incubation; overnight; 37C, 55 CO2, 95% humidity.
5; Reagent; 4 uL; Nano-Glo Luciferase assay system.
6; Centrifugation; 2 sec.
7; Detection; Luminescence; ViewLux plate reader (PerkinElmer).
NOTES (numbers refer to sequence numbers above).
1a. […]
Regarding `CCOc1ccc(N(Cc2ccccc2)C(=O)c2nc(S(C)(=O)=O)ncc2Cl)cc1`, the Potency is 2.31 µM (active).

Regarding `Oc1ccc(OC2CCCCO2)cc1` (centres undefined), the Potency entry is “inactive”.

`CC(=O)N[C@@H](C(=O)O[C@H]1CCC(C)(C)[C@@H]2CCC3=C(COC3=O)[C@@]12C)C(C)C`: the Potency entry was “inactive”.

Take `CCc1ccccc1NC(=O)c1cnn(-c2ccc(F)cc2)c1C1CCNCC1`: the Potency entry was “inactive”.

As to `Cn1nnnc1Sc1ncnc2n[nH]c(-c3cccc(S(C)(=O)=O)c3)c12`, the Potency is 11.2 µM (active).

Turning to `CO[C@]1(NC(=O)CSC(F)F)C(=O)N2C(C(=O)O)=C(CSc3nnnn3CCO)CO[C@H]21`, the Potency entry is “inactive”.

For the compound `C=CC(=O)c1ccc2ccccc2c1`, the Potency entry is “inactive”.

Regarding `Cc1ccc(N[S+](=O)([O-])c2cc3c(cc2N[C@@H](C)CO)NC(=O)CC3)cc1N[C@@H](C)CO`, the Potency result was “inactive”.

As to `COC([CH2][Hg])CNC(=O)c1ccccc1OCC(=O)O` (centres undefined), the Potency entry is “inactive”.

Turning to `C=Cc1c(C)c2cc3nc(cc4[nH]c(cc5nc(cc1[nH]2)C(C)=C5CCC(=O)O)c(CCC(=O)OC)c4C)[C@@]1(C)C3=CC=C(C(=O)OC)[C@H]1C(=O)OC`, the Potency entry was “inactive”.

As for `CCC(C)C(=O)OC1C(C)C2(O)C(C=C(CO)CC3(O)C(=O)C(C)=CC32)C2C(C)(C)C12OC(=O)C(C)C` (centres undefined), the Potency result is “inactive”.

For the compound `Cc1c(S(=O)(=O)O)oc2c1C(=O)C(=O)c1c-2ccc2c1CCCC2(C)C`, the Potency result was “inactive”.

As for `CCOc1ccc(NC(=O)c2c(NC(=O)Cc3ccccc3)sc3c2CCC(C)C3)cc1` (centres undefined), the Potency result was “inactive”.

For the compound `Cc1cc(C)cc(NC(=O)CSc2oc(-c3ccccc3)nc2S(=O)(=O)c2ccc(Cl)cc2)c1`, the Potency entry is “inactive”.

In the case of `CCOc1ccc(NC(=O)c2c(NC(=O)Cc3ccccc3)sc3c2CCCCC3)cc1`, the Potency entry is “inactive”.

On to `CC1=C(/C=C/C(C)=C/C=C/C(C)=C/C=C/C=C(C)/C=C/C=C(C)/C=C/C2=C(C)CCCC2(C)C)C(C)(C)CCC1`, for which the Potency entry was “inactive”.

Take `C[C@@H]1C[C@@H](O)[C@@]23CO[C@]2(CO)C[C@@H](O)CC3[C@@]12CC(c1ccoc1)OC2=O` (some centres undefined): the Potency entry is “inactive”.

As for `C[C@@H]1[C@H](O)[C@@H]2OC(=O)C3=C2[C@H](CCC3)[C@@]12C[C@@H](c1ccoc1)OC2=O`, the Potency entry was “inactive”.

As to `C[C@@H]1O[C@@H](O[C@@H]2[C@@H](O)[C@H](OCCc3ccc(O)c(O)c3)O[C@H](CO[C@@H]3O[C@H](CO)[C@@H](O)[C@H](O)[C@H]3O)[C@H]2OC(=O)/C=C/c2ccc(O)c(O)c2)[C@H](O)[C@H](O)[C@H]1O`, the Potency result was “inactive”.
